The record followed here is the supplement of paper PMC12024424.

Structures can show the parent of a compound that is named as a salt.

In the experiment the test system is Staphylococcus aureus Sa2 (MRSA, cystic fibrosis isolate). The experiment in a line: growth reduction vs untreated control (viable cell count); higher = stronger antibacterial activity; extreme values may be limits of the assay. The note with it: 0.1 mM; 24 h. The procedure: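 Single-dose screen of the MedChem Express Drug Repurposing Library (0.1 mM, 1% DMSO) against planktonic MRSA S. aureus Sa2 (CF isolate) in TSB in 96-well plates, 37 °C aerobic, 24 h. Assays were run in triplicate and repeated twice.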
On to `CC(C)c1cc(Oc2c(Br)cc(NC(=O)CC(=O)O)cc2Br)ccc1O` [Eprotirome], for which the growth reduction stood at 100%.
On to `CCc1cc(F)c2nc(N3CCC(NC4CCOCC4)CC3)c(-c3nc(C)no3)c(C)c2c1`, for which the growth reduction worked out at 93%.
The value for `O=c1ccc2ccc(O)c(O)c2o1` [Daphnetin] was 98%; that for `COc1cc(NCc2ccc3nc(N)nc(N)c3c2C)cc(OC)c1OC` [Trimetrexate] was 100%; that for `Cc1ccc(Cl)c(Nc2ccccc2C(=O)O)c1Cl` [Meclofenamate (sodium)] was 99%.
The value for `CC[C@H]1[C@@H](O)[C@@H]2[C@H](CC[C@]3(C)[C@@H]([C@H](C)CCC(=O)O)CC[C@@H]23)[C@@]2(C)CC[C@@H](O)C[C@@H]12` [Obeticholic acid] was 98%; that for `Clc1ccc(CO/N=C(\Cn2ccnc2)c2ccc(Cl)cc2Cl)c(Cl)c1` [Oxiconazole nitrate] was 100%.
The value for `CCCCCNC(=N)N/N=C/c1c[nH]c2ccc(OC)cc12` [Tegaserod (maleate)] was 100%; that for `CN(CCCCCCCCCCN(C)C(=O)Oc1cccc([N+](C)(C)C)c1)C(=O)Oc1cccc([N+](C)(C)C)c1` [Demecarium Bromide] was 98%; that for `O=c1[nH]c(=O)n([C@H]2C[C@H](O)[C@@H](CO)O2)cc1F` [Floxuridine] was 100%.
On to `C=CC(=O)Nc1cc(Nc2nccc(-c3cn(C)c4ccccc34)n2)c(OC)cc1N(C)CCN(C)C` [Osimertinib (dimesylate)], for which the growth reduction stood at 100%.
Then `C=CC(=O)Nc1cc(Nc2nccc(-c3cn(C4CC4)c4ccccc34)n2)c(OC)cc1N(C)CCN(C)C` [Almonertinib (hydrochloride)], with 100%; and `CC1(C)CC[C@]2(C(=O)O)CC[C@]3(C)[C@H](C(=O)C=C4[C@@]5(C)C=C(C#N)C(=O)C(C)(C)[C@@H]5CC[C@]43C)[C@@H]2C1` [Bardoxolone], with 100%; and `COc1cc(C(=O)O)ccc1NC(=O)[C@@H]1N[C@@H](CC(C)(C)C)[C@](C#N)(c2ccc(Cl)cc2F)[C@H]1c1cccc(Cl)c1F` [Idasanutlin], with 100%.
The value for `N[C@@H](Cc1cc(I)c(Oc2cc(I)c(O)c(I)c2)c(I)c1)C(=O)O` [L-Thyroxine (sodium salt pentahydrate)] was 100%; that for `Oc1c(Cl)cc(Cl)cc1Sc1cc(Cl)cc(Cl)c1O` [Bithionol] was 100%; that for `c1cn2cc(-c3ccc4cn[nH]c4c3)nc(Nc3ccc(N4CCOCC4)cc3)c2n1` [Entospletinib] was 96%.
Then `CC(=O)OCC(=O)[C@@]1(O)CC[C@H]2[C@@H]3CCC4=CC(=O)C=C[C@]4(C)[C@H]3C(=O)C[C@@]21C` [Prednisone acetate], with 100%.
For the molecule `CC(C)(C)c1nc(-c2cccc(NS(=O)(=O)c3c(F)cccc3F)c2F)c(-c2ccnc(N)n2)s1` [Dabrafenib (Mesylate)], the growth reduction worked out at 90%.
Then `C/C=C(/C(=C/C)c1ccc(O)cc1)c1ccc(O)cc1` [Dienestrol], with 92%; and `C[C@H]1Cc2c([nH]c3cc(Cl)c(F)cc23)[C@@]2(N1)C(=O)Nc1ccc(Cl)cc12` [Cipargamin], with 100%; and `CCCCCCCCCCCCCCCCOP(=O)([O-])OCC[N+](C)(C)C` [Miltefosine], with 100%.
In turn, `Cc1cc(C2CCCCC2)n(O)c(=O)c1` [Ciclopirox (olamine)] registered a growth reduction of 100%.
For `C[C@@H](O[C@H]1OCCN(Cc2n[nH]c(=O)[nH]2)[C@H]1c1ccc(F)cc1)c1cc(C(F)(F)F)cc(C(F)(F)F)c1` [Aprepitant], the growth reduction amounted to 100%.
The value for `Cn1c(O)c(C2=c3ccccc3=NC2=O)c2ccccc21` [Meisoindigo] was 100%; that for `C=CC(N)CCC(=O)O` (stereo not given) [Vigabatrin (hydrochloride)] was 100%.
Then `COC(=O)N[C@H](C(=O)N1CCC[C@H]1c1nc(-c2ccc3c(c2)O[C@@H](c2ccccc2)n2c-3cc3cc(-c4c[nH]c([C@@H]5CCCN5C(=O)[C@@H](NC(=O)OC)C(C)C)n4)ccc32)c[nH]1)C(C)C` [Elbasvir], with 100%.
The value for `O/N=c1\cc(-c2cc3sccc3cn2)oc2ccc(CCCN3CCOCC3)cc12` [Foliglurax (monohydrochloride)] was 100%; that for `Cc1ccc(C(=O)N(CCCN)[C@@H](c2nc3cc(Cl)ccc3c(=O)n2Cc2ccccc2)C(C)C)cc1` [Ispinesib] was 100%.
As for `O=[N+]([O-])c1ccc(O)c2ncccc12` [Nitroxoline], the growth reduction is 100%.
`COc1cc2c(Nc3ccc(Cl)c(Cl)c3F)ncnc2cc1OC[C@@H]1C[C@@H]2CN(C)C[C@@H]2C1` [Tesevatinib] registered a growth reduction of 100%.
For `CC(=O)O[C@@H]1CC[C@@]2(C)[C@@H](CC[C@]3(C)[C@@H]2C(=O)C=C2[C@@H]4[C@@H](C)[C@H](C)CC[C@]4(C)CC[C@]23C)[C@@]1(C)C(=O)O`, the growth reduction came out at 100%.
The value for `CC(C)=CCC/C(C)=C/CC/C(C)=C/CSc1ccccc1C(=O)O` [Salirasib] was 100%.
Then `CCN(CC)CC#CCOC(=O)C(O)(c1ccccc1)C1CCCCC1` (stereo not given) [Oxybutynin (chloride)], with 91%; and `CC(C)(C)c1cc(C(C)(C)C)c(NC(=O)c2c[nH]c3ccccc3c2=O)cc1O` [Ivacaftor], with 99%; and `Cc1ccc(-n2[nH]c(C)c(N=Nc3cccc(-c4cccc(C(=O)O)c4)c3O)c2=O)cc1C` [Eltrombopag (Olamine)], with 100%.
The molecule `CC(O)c1cc(C(=O)N[C@@H](C)Cn2ccc(-c3ccc(C#N)c(Cl)c3)n2)n[nH]1` (stereo not given in full) [Darolutamide] returned a growth reduction of 100%.
Then `CC[C@H](C)C(=O)O[C@H]1C[C@@H](C)C=C2C=C[C@H](C)[C@H](CC[C@@H]3C[C@@H](O)CC(=O)O3)[C@H]21` [Lovastatin], with 100%; and `Cc1c2c(nn1C)CSCc1cc(n(C)n1)CSc1cc(c3ccccc3c1)OCCCc1c(C(=O)O)n(C)c3c-2c(Cl)ccc13`, with 100%.
The value for `Nc1ncccc1-c1nc2ccc(-c3ccccc3)nc2n1-c1ccc(C2(N)CCC2)cc1` [Miransertib] was 95%.
